# Experimental data reported in the supplement of paper PMC6555819.
# Key:
# Assay in all cases: PBM binding z-score (relative to random genomic background probes); higher = stronger binding; sequences stand for … in GC…GCGATTGACAGCGTAGAATGAAGG
# [1] = test system: FXR:RXRa (NR concentration 270 nM, RXRa partner concentration 90 nM)
# In short: (§1)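 Regression normalization was applied to scanned fluorescence from custom Agilent 4×180K protein-binding microarrays. Before scanning, arrays were incubated 1 h with ligand-free nuclear receptor dimers, and binding was detected with antibodies against each partner (one per run). Binding z-scores use the random background probes as reference.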
# [2] = test system: LXRa:RXRa (NR concentration 270 nM, RXRa partner concentration 90 nM)
# In short: as §1
# [3] = test system: LXRa homodimer (NR concentration 270 nM)
# In short: as §1
# [4] = test system: LXRb:RXRa (NR concentration 270 nM, RXRa partner concentration 90 nM)
# In short: as §1
# [5] = test system: LXRb homodimer (NR concentration 270 nM)
# In short: as §1
# [6] = test system: PPARa:RXRa (NR concentration 270 nM, RXRa partner concentration 90 nM)
# In short: as §1
# [7] = test system: PPARg:RXRa (NR concentration 180 nM, RXRa partner concentration 90 nM)
# In short: as §1
# [8] = test system: PPARg:RXRa 270nM:90nM, anti-RXR (NR concentration 270 nM, RXRa partner concentration 90 nM)
# In short: as §1
# [9] = test system: PPARg:RXRa 30nM:10nM, anti-RXR (NR concentration 30 nM, RXRa partner concentration 10 nM)
# In short: as §1
# [10] = test system: PPARg:RXRa 90nM:30nM, anti-RXR (NR concentration 90 nM, RXRa partner concentration 30 nM)
# In short: as §1
# [11] = test system: PPARg:RXRa DBDmut IVT, anti-RXR (DBD mutation: RXRa K156A/R161A, NR concentration 270 nM, RXRa partner concentration 90 nM)
# In short: as §1
# [12] = test system: PPARg:RXRa IVT, anti-PPARg (NR concentration 270 nM, RXRa partner concentration 90 nM)
# In short: as §1
# [13] = test system: PPARg DBDmut:RXRa IVT, anti-PPARg (DBD mutation: PPARg1 K132A/R137A, NR concentration 270 nM, RXRa partner concentration 90 nM)
# In short: as §1
# [14] = test system: PPARg DBDmut IVT, anti-PPARg (DBD mutation: PPARg1 K132A/R137A, NR concentration 270 nM)
# In short: as §1
# [15] = test system: PPARg homodimer (NR concentration 180 nM)
# In short: as §1
# [16] = test system: PXR:RXRa (NR concentration 270 nM, RXRa partner concentration 90 nM)
# In short: as §1
# [17] = test system: PXR homodimer (NR concentration 270 nM)
# In short: as §1
# [18] = test system: RARa:RXR (NR concentration 270 nM, RXRa partner concentration 90 nM)
# In short: as §1
# [19] = test system: RARa homodimer (NR concentration 270 nM)
# In short: as §1
# [20] = test system: RARb:RXRa (NR concentration 270 nM, RXRa partner concentration 90 nM)
# In short: as §1
Sequence,PBM binding z-score [1],PBM binding z-score [2],PBM binding z-score [3],PBM binding z-score [4],PBM binding z-score [5],PBM binding z-score [6],PBM binding z-score [7],PBM binding z-score [8],PBM binding z-score [9],PBM binding z-score [10],PBM binding z-score [11],PBM binding z-score [12],PBM binding z-score [13],PBM binding z-score [14],PBM binding z-score [15],PBM binding z-score [16],PBM binding z-score [17],PBM binding z-score [18],PBM binding z-score [19],PBM binding z-score [20]
TCTATTAGTTGATTAGGGCAAGCGAAACAGCGGA,0.582,0.347,0.126,0.37,0.284,0.756,-0.0527,2.03,3.67,2.81,1.88,1.33,0.35,0.93,0.455,0.314,0.381,0.428,1.01,0.893
ATATGTAGGTTAAGGGTCATTCTGGTTGGTTCGC,5.42,4.75,3.48,4.51,1.56,6.65,11.4,9.66,10.5,11.5,7.57,7.51,2.31,1.76,4.67,4.85,1.04,5.63,2.03,3.56
ATCTCTAGGCAAAAGTTCAGTGAATCCCGAGGAT,0.235,0.757,0.751,0.584,0.319,2.96,5.41,6.14,5.06,6.01,0.185,1.61,0.694,0.529,1.05,1.5,1.04,0.864,-0.11,2.33
CCGACTGGGGGATAAGGTTACCATAAGCCAGCCC,0.506,2.65,-0.0985,2.4,2.01,1.91,1.43,2.38,1.06,2.07,0.611,1.85,1.28,1.34,0.934,1.15,-0.306,1.64,0.448,0.896
TAGCCTAGGTCAGATCGTGCCAGTATACGCTATA,1.53,1.21,-0.412,1.06,0.00468,1.91,0.806,0.67,0.0687,0.244,0.562,1.66,0.149,-0.175,-0.159,0.82,-0.569,1.23,-0.542,3.18
CTACCAAGGTGAACAAGCTCGTTGATTACTATTC,0.329,0.121,-0.188,0.479,-0.421,0.984,0.332,0.345,-0.0799,0.167,2.56,2.23,0.852,0.253,0.000283,-0.0454,-0.0254,0.251,0.281,1.41
AGAACGAGGGCACGATGAGTTGATAGCAGAGTAG,0.874,0.721,-0.147,0.286,-0.796,2.29,2.6,2.02,0.778,1.51,3.75,3.91,0.853,0.0308,0.364,1.17,0.453,1.01,-0.256,2.32
TCATATAGGTAATACAGGTGAAAGTTGGCATCTA,1.53,1.59,0.587,1.49,0.359,2.79,3.47,4.06,4.44,4.48,4.09,3.7,1.17,1.27,1.53,1.23,0.642,1.77,1.84,0.87
ACTAGTAGTTGACTTAGGGCAACCGATACGACGC,-0.211,-0.0231,-0.428,-0.351,-0.259,-0.00302,0.852,-0.176,-0.0859,-0.0744,-0.00679,0.335,0.301,0.391,-0.372,-0.0724,-0.195,0.555,0.281,0.593
CCCTACGGGTCAAGGTTATAGCACGGGTGGTACG,5.27,3.4,0.278,2.78,-0.151,4.7,3.55,4.19,1.1,2.75,-0.17,2.06,-0.206,-1.06,2.1,3.35,0.417,4.27,1.19,4.07
TCATATAGGTAATACAGGTGAAAGCCGGCATCTA,0.854,1.36,0.571,1.21,-0.105,1.96,1.68,2.68,3.73,3.35,3.7,3.6,1.75,1.32,1.14,0.985,0.433,1.36,0.756,0.757
ATCGAAACGTCGAGGTGAGTATAGAGAAAGGGAA,-0.226,-0.343,-0.626,-0.525,-0.471,-0.00336,0.304,-0.503,0.3,-0.335,-1,0.225,0.306,0.714,-0.637,-0.126,-0.0991,0.0247,-0.11,0.508
CAAACTAGGTCACCGGAAGGTCAAATTCCGCATG,6.25,6.28,5.9,5.82,1.95,6.06,9.94,8.01,6.22,7.81,8.5,8.8,3.05,2.87,7.39,6.11,2.46,7.62,3.35,5.12
AGTCAAAGTCCAGGACGAGGTAACGTAAAGCACG,-0.263,-0.424,-0.518,-0.388,-0.767,0.01,0.733,-0.294,-0.119,-0.153,-0.362,-0.000589,0.282,0.0417,-0.362,-0.248,-0.347,-0.00617,-0.392,0.916
TCTTGTAGAGCAATAGAGGTTAAGAAAGTGCGCT,0.316,2.34,0.104,1.18,-0.745,1.92,0.157,1.31,1.69,1.55,1.71,1.36,-0.0371,0.131,-0.051,2.73,-0.322,1.25,-0.851,0.425
